Results filed as inconclusive are left out. The source made the active and inactive calls. The call rests on the fitted dose curve; in most records, active means well fitted inhibition curve with a large enough effect; inconclusive means small, poorly fitted or top-dose-only effect; inactive means no such curve, though single readings can be large or run the other way.
Target: Rap guanine nucleotide exchange factor 3 (Homo sapiens) (UniProt O95398)
Experiment: Confirmatory qHTS for antagonist of cAMP-regulated guanine nucleotide exchange factor 3 (EPAC1) (AID 1645880); further: nearly all actives have a fitted effect of over 55% in size
Details: EPAC1 Rap1B-BODIPY-GDP exchange, fluorescence; series mostly up to 115 µM
Description: Assay Provider (PI): Xiaodong Cheng Ph.D. The University of Texas Medical Branch, […], TX MLPCN Grant: NS066510 In multi-cellular eukaryotic organisms, the effects of cAMP are transduced by two ubiquitously-expressed intracellular cAMP receptors, the classic protein kinase A/cAMP-dependent protein kinase (PKA/cAPK) and the more recently discovered exchange protein directly activated by cAMP/cAMP-regulated guanine nucleotide exchange factor (EPAC/cAMP-GEF). Both PKA and EPAC are ubiquitously expressed in all tissues, and an increase in intracellular cAMP levels will lead to the activation of both PKA and EPAC. Therefore, careful dissections of the individual role and relative contribution of EPAC and PKA within the overall cAMP signaling in various model systems are critical for further elucidating the mechanism of cAMP signaling. To date no EPAC-specific antagonists and agonist, as well as isoform-specific agonists have been reported, and developing EPAC-specific pharmacological probes to determine the physiological functions that EPAC play in the overall cAMP-mediated signaling remains a major challenge within the research field. Furthermore, identified regulators of EPAC may lead to new mechanism-based therapeutic strategies specifically targeting the EPAC / cAMP-signaling components as EPAC has been implicated to play important roles in major human pathological conditions such as diabetes, heart disease, and cancer. This qHTS will be used to screen the Molecular Libraries Small Molecule Repository (MLSMR) as a concentration-titration series using the NCGC unique quantitative screening (qHTS) platform to find activators for EPAC1. In addition, this assay will also be used as a counterscreen for the EPAC2 qHTS. This fluorescent based assay is developed and validated for EPAC1 that measures exchange using EPAC effector Rap1 complex with BODIPY-GDP, a GDP analog with a tethered fluorophores. Activators are identified by monitoring the change in fluorescence signal as the exchanged free BODIPY-GDP has a reduced fluorescence compared to Rap1-bound BODIPY-GDP. Increase in signal (activation) is the desired outcome for the EPAC1 agonist while no activity in this assay is desired for the EPAC2 agonist counterscreen. Reference: [1] de Rooij, J., Zwartkruis, F. J., Verheijen, M. H., Cool, R. H., Nijman, S. M., Wittinghofer, A., and Bos, J.L. (1998) Nature 396, 474-477. Kawasaki, H., Springett, G. M., Mochizuki, N., Toki, S., Nakaya, M., Matsuda, M., Housman, D. E., and Graybiel, A. M. (1998) Science 282, 2275-2279.
Briefly, three uL of reagents (100 nM EPAC1, 250 nM RAP1B-BODIPY-GDP, 50 uM GDP) were dispensed into a 1536-well Greiner black solid-bottom medium binding assay plate. Controls and test compounds (23 nL) were transferred to the plate via a Kalypsys pin tool equipped with a 1536-pin array. The plates were centrifuged at 1,000 rpm for 15 seconds followed by 5 minute incubation at room temperature. The assay plates were read at 5 minute intervals for 30 minutes in the ViewLux plate reader using 480nm excitation and 540nm emission filters. The results were normalized to the […] positive control ATA and DMSO.
Potency means the concentration at half of the fitted maximal effect.

Chain of Rap guanine nucleotide exchange factor 3 (Homo sapiens) (O95398 whole entry, looked up): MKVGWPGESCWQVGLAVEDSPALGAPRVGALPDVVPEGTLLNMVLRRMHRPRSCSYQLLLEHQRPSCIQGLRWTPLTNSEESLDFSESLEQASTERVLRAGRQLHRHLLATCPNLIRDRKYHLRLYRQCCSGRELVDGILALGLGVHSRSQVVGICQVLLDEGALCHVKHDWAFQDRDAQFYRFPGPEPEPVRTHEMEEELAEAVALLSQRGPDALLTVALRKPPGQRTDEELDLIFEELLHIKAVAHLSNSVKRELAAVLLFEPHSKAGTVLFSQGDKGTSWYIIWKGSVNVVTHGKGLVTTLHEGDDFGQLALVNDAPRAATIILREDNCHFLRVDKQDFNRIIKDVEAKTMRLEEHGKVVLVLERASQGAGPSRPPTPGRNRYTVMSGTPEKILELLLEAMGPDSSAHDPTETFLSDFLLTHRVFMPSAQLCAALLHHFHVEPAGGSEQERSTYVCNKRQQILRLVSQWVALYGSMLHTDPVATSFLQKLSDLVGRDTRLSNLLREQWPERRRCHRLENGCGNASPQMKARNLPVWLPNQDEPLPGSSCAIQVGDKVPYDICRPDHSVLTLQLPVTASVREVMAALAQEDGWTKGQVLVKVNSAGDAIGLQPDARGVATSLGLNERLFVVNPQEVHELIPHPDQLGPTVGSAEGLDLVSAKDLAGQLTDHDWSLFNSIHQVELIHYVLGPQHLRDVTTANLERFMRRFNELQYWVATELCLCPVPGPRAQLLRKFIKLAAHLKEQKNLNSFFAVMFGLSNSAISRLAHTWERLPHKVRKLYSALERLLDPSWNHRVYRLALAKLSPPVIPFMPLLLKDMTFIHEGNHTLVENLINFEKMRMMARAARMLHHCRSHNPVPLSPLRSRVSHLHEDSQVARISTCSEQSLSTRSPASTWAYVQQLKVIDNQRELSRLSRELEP

Potency, inactive:
O=c1c(-c2cc(F)cc(F)c2)nc2cnc(N3CCOCC3)nc2n1-c1ccccc1, COc1ccc(CNc2ncnc3ccc(-c4c(C)noc4C)cc23)c(OC)c1, O=C(c1cccc(F)c1)N1CCC[C@@]2(CCN(C(c3ccccc3)c3ccccc3)C2)C1, Cn1cc(-c2nc3cnc(N4CCOCC4)nc3n(CCC#N)c2=O)c2ccccc21, COc1cc(C/C=C/c2ccccc2)c(OC)cc1O, COc1cccc(-c2cc(NCc3ccc(OC)cc3OC)ncn2)c1, COC(=O)C1=C(C)NC(C)=C(C(=O)OCCSc2ccccc2)[C@@H]1C, Cn1c(=O)c(CCc2ccccc2)nc2cnc(Oc3ccccc3)nc21, COc1ccc2[nH]cc(CCNc3nc(-c4cccc(C#N)c4)nc4ccccc34)c2c1, COc1cccc(Nc2ncc3nc(-c4cc(F)cc(F)c4)c(=O)n(C4CC4)c3n2)c1, Cc1ccccc1-c1nc(N(C)Cc2ccco2)c2ccccc2n1, COc1ccc(-n2c(=O)c(-c3ccc(Cl)cc3)nc3cnc(N(C)C)nc32)cc1, O=c1c(-c2ccc(Cl)cc2)nc2cncnc2n1Cc1ccccc1Cl, CC1(C)C(O)CC[C@]2(C)C1CC[C@@]1(C)C2C(=O)C=C2[C@@H]3C[C@@](C)(C(=O)O)CC[C@@]3(C)CCC21C (stereo not given in full), COc1ccc2[nH]cc(CCNc3ncnc4ccc(-c5ccccc5C#N)cc34)c2c1, CC(=O)OC1CCC23CC1(C)CCC2C(C)(C)CC3OC(C)=O (stereo not given), CCOC(=O)c1c(C)cc(OC)cc1O, O=c1c(-c2ccc(F)c(F)c2)nc2cncnc2n1Cc1ccccc1Cl, N#CCCn1c(=O)c(-c2ccc(Cl)cc2)nc2cnc(Nc3ccccc3)nc21, O=C1CC[C@@]23/C=C/C(=O)NCCCCNCCCNC(=O)/C=C/c4ccc(c2c4)OC3C1 (stereo not given in full), C#C[C@]1(OC(C)=O)CCC2C3CCC4=CC(=O)CCC4C3CC[C@]21C (stereo not given in full), COc1ccc(-c2nc3cnc(Nc4cccc(OC)c4)nc3n(CCC#N)c2=O)cc1, Nc1nc2n[nH]nc2c(=O)[nH]1, CC(=O)Oc1ccc2c(c1C(C)C)CCC1C(C)(C)CCC[C@@]21C (stereo not given in full), COc1ccc(-c2nc3cnc(Nc4ccccc4)nc3n(CCC#N)c2=O)cc1, CN(Cc1ccco1)c1nc(-c2cccc(C#N)c2)nc2ccccc12, COc1ccc2c(c1)OCC(Cc1ccc(OC)c(OC(C)=O)c1)C2=O (stereo not given), CC(=O)Oc1ccc2c(c1)CCC1C2CC[C@]2(C)C(OC(C)=O)CCC12 (stereo not given in full), c1ccc(CNc2ccnc(-c3ccc4c(c3)OCO4)n2)cc1, Cn1cccc1C(=O)N1CCC2(CCCN(c3cccc(-c4ccccc4)c3)C2)CC1, COc1cc(/C=C\c2ccc(OC)cc2OC)cc(OC)c1, COCCn1c(=O)c(-c2ccc(OC)cc2)nc2cnc(Nc3cccc(OC)c3)nc21, COc1ccc(C(=O)N2CCC3(CC2)CN(c2cccc(-c4ccccc4)c2)C3)cc1, COc1ccc(CNc2ncncc2-c2ccccc2C)c(OC)c1, COc1cccc(Nc2ncc3nc(-c4cccs4)c(=O)n(-c4ccccc4)c3n2)c1, COCCn1c(=O)c(-c2cc(F)cc(F)c2)nc2cnc(Nc3cccc(OC)c3)nc21

Potency, active:
N#C/C(=C\c1ccc(O)c(O)c1)C(=O)OCCc1cccs1 12.5 µM, O=c1cc(-c2ccc(O)c(O)c2)oc2cc(OC3OC(CO)C(O)C(O)C3O)cc(O)c12 (stereo not given) 7.03 µM, CCCCCc1c2c(cc(O)c1C(=O)O)OC(=O)c1cc(C(=O)CCCC)c(OC)cc1O2 42.6 µM, O=c1c(-c2ccccc2)coc2cc(O)cc(O)c12 44.4 µM
